Assay [1] concerns Wnt5a (protein binding on small-molecule microarray). Put plainly: small molecules binding Wnt5a protein – biophysical, small-molecule microarray, 635/667 nm fluorescence, primary screen (AID 1142).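 Further: fluorescence read at 667 nm with signal to noise per printed feature.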 Particulars: 635 nm fluorescence, higher = more signal.
Assay [2] in a line: ATP-based viability of Huh7 replicon cells – cell-based, CellTiter-Glo luminescence, basal, 48 h, cytotoxicity control for HCV replication inhibitor project, primary screen (AID 1143).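 Further: Huh7 hepatoma cells carrying a hepatitis C replication reporter with no stimulus; test concentration not given here.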 The settings on record: higher = more signal, called active from +8 up or from −8 down. On the technique in general: Replicon systems follow genome replication, usually without infectious particles.

Assay [3] in a line: Pseudomonas biofilm growth suppression – PAO1 strain, BacTiter-Glo luminescence, LB-PBS, primary screen (AID 1144). The settings on record: P. aeruginosa PAO1 biofilm, 12 h, higher = more signal.
Assay [4] is described as follows: basal CRE-LacZ reporter activity in PC12 – cell-based, unstimulated, primary screen (AID 1145). Particulars: no forskolin, luminescence, 4.5 h, higher = more signal, called active from +8 up or from −8 down.
Assay [5] is described as follows: forskolin-driven CRE-LacZ activity in PC12 – cell-based, CRE-LacZ reporter, forskolin-stimulated, primary screen (AID 1146).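 Further: PC12 cells with 6xCRE LacZ reporter stimulated by forskolin 10 µM; beta-galactosidase reporter signal reflecting CREB driven transcription.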 The settings on record: luminescence, 4.5 h, higher = more signal, called active from +8 up or from −8 down.
Assay [6] addresses Streptavidin (Streptomyces avidinii) (UniProt P22629). Put plainly: compounds binding control protein streptavidin – biophysical, small-molecule microarray, 635/667 nm fluorescence, artefact control for SMM compound annotation, primary screen (AID 1147).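 Further: signal reflects streptavidin binding to arrayed compounds as a control protein.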 The settings on record: higher = more signal.
A short description of assay [7]: probe aInhba binding on compound microarray – biochemical, small-molecule microarray, 635/667 nm fluorescence, primary screen (AID 1148).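 Further: score merges 667nm spot fluorescence with signal-to-noise for antibody binding to printed compounds.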 The settings on record: higher = more signal.
The target of assay [8] is Torsin-1A (Homo sapiens) (UniProt O14656). Put plainly: TOR1A wild-type binding on microarray – cell lysate, small-molecule microarray, lysate, 635/667 nm, primary screen (AID 1149). The settings on record: COS7 hTOR1A-WT lysate, 635 nm fluorescence, higher = more signal.
For assay [9] the target is unchanged. Put plainly: torsin A mutant lysate binding on microarrays – cell lysate, small-molecule microarray, COS7 lysate, 635/667 nm fluorescence, primary screen (AID 1150).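 Further: score pools 667 nm emission and signal to noise measuring lysate protein binding.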 Particulars: COS7 hTOR1A mutant lysate, 635 nm fluorescence, higher = more signal.
Assay [10] has as its system Sonic hedgehog protein (Shh). Description: Sonic hedgehog microarray binding compounds – biochemical, small-molecule microarray, 635/667 nm fluorescence, primary screen (AID 1151).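 Further: Shh protein binding to compounds spotted on small-molecule microarray slides; score combines spot fluorescence intensity with signal-to-noise across triplicate slides.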 Particulars: 635 nm fluorescence, higher = more signal.
Assay [11] in a line: optical density shifts of acrAB sulA E. coli – strain DRC41, OD650, 48 h, E. coli filamentation inducer project, primary screen (AID 1152).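 Further: E. coli MC1000 strain DRC41 lacking acrAB efflux pump and sulA.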 The settings on record: higher = more signal, called active from +8 up or from −8 down.
The nature of assay [12]: probe aLefty1 binding on compound microarray – biochemical, small-molecule microarray, 635/667 nm fluorescence, primary screen (AID 1153).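 Further: score merges spot fluorescence with signal-to-noise ratio from the scanned slide images.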 The settings on record: higher = more signal.
A short description of assay [13]: plasmodial surface anion channel blockers, osmotic lysis – cell-based, P. falciparum Indochina, OD700, 1 h, primary screen (AID 1154). The settings on record: P. falciparum Indochina infected RBC osmotic lysis, higher = more signal, called active from +8 up or from −8 down.
Assay [14] is described as follows: plasmodial surface anion channel blockers, osmotic lysis – cell-based, P. falciparum Indochina, OD700, 2 h, primary screen (AID 1155).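 Further: lysis reports solute entry through the parasite surface anion channel PSAC.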 Particulars: P. falciparum Indochina infected erythrocytes, higher = more signal, called active from +8 up or from −8 down.
Assay [15] in a line: changes in parasitized red cell lysis, either direction – P. falciparum Indochina, OD700, 3 h, PSAC antagonist project, primary screen (AID 1156). Particulars: P. falciparum-infected erythrocytes, osmotic lysis, higher = more signal, called active from +8 up or from −8 down.
Assay [16] is described as follows: plasmodial surface anion channel blockers, osmotic lysis – cell-based, P. falciparum Indochina, OD700, 18 h, primary screen (AID 1157). Particulars: P. falciparum Indochina infected erythrocytes, osmotic lysis OD700, 18 h; higher = more signal, called active from +8 up or from −8 down.
A short description of assay [17]: S6 kinase pathway phospho-S6 level changes – cell-based, A549, cytoblot, luminescence, serum-stimulated, primary screen (AID 1158).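 Further: serum-stimulated A549 lung adenocarcinoma cells; signal is phosphorylated S6 detected by cytoblot immunostaining with HRP secondary.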 The settings on record: 5 h, higher = more signal.
The target of assay [18] is NADPH oxidase 2 (Homo sapiens) (UniProt P04839). Put plainly: compounds shifting NOX2 Amplex Red fluorescence – cell-based, HEK293-NOX2, PMA-stimulated, NOX inhibitor project, primary screen (AID 1159). Further: test concentration not given here. The settings on record: 45 min, higher = more signal, called active from +8 up or from −8 down.
Assay [19] has as its target NADPH oxidase 4 (Homo sapiens) (UniProt Q9NPH5). Put plainly: compounds shifting NOX4 Amplex Red fluorescence – cell-based, HEK293-NOX4, tetracycline-induced, NOX inhibitor project, primary screen (AID 1160). Particulars: HEK293-NOX4, Amplex Red H2O2 fluorescence, 45 min; higher = more signal, called active from +8 up or from −8 down.
Assay [20] has as its target NADPH oxidase 5 (Homo sapiens) (UniProt Q96PH1). Put plainly: compounds shifting NOX5 Amplex Red fluorescence – cell-based, HEK293-NOX5, NOX inhibitor project, primary screen (AID 1161). The settings on record: HEK293-NOX5, ionomycin, 45 min, higher = more signal.

The structures appear in SMILES notation. Calls of active or inactive are those of the source. Unless noted, how the calls were made is not given here.

Chain of Torsin-1A (Homo sapiens) (O14656 whole entry, looked up): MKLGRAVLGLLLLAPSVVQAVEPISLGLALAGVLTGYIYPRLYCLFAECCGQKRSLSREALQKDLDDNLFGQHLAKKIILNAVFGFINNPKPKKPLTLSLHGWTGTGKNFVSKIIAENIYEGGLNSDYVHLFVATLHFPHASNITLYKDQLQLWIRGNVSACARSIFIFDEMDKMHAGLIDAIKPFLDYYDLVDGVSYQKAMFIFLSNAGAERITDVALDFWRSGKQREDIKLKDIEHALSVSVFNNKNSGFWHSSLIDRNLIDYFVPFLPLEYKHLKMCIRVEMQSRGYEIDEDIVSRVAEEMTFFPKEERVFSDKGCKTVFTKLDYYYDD
Chain of Streptavidin (Streptomyces avidinii) (P22629 whole entry, looked up): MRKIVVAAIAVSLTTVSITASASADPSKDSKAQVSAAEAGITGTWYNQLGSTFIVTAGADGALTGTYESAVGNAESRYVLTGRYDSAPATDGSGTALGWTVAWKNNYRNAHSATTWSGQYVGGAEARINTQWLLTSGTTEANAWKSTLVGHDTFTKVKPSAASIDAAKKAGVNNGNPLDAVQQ
Chain of NADPH oxidase 2 (Homo sapiens) (P04839 whole entry, looked up): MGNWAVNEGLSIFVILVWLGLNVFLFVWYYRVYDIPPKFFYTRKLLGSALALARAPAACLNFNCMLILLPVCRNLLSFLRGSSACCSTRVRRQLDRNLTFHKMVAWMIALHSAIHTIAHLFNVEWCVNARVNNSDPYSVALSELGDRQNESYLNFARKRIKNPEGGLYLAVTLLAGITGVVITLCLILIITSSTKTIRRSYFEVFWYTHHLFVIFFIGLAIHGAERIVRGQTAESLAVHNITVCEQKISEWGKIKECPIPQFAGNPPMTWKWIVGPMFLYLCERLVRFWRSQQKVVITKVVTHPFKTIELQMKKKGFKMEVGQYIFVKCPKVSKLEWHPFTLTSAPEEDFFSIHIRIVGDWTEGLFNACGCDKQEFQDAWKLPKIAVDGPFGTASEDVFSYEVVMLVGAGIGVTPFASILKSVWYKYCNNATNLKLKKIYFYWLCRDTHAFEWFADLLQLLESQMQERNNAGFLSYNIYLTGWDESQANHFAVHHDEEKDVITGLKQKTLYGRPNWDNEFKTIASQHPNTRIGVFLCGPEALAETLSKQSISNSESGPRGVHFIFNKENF
Chain of NADPH oxidase 5 (Homo sapiens) (Q96PH1 whole entry, looked up): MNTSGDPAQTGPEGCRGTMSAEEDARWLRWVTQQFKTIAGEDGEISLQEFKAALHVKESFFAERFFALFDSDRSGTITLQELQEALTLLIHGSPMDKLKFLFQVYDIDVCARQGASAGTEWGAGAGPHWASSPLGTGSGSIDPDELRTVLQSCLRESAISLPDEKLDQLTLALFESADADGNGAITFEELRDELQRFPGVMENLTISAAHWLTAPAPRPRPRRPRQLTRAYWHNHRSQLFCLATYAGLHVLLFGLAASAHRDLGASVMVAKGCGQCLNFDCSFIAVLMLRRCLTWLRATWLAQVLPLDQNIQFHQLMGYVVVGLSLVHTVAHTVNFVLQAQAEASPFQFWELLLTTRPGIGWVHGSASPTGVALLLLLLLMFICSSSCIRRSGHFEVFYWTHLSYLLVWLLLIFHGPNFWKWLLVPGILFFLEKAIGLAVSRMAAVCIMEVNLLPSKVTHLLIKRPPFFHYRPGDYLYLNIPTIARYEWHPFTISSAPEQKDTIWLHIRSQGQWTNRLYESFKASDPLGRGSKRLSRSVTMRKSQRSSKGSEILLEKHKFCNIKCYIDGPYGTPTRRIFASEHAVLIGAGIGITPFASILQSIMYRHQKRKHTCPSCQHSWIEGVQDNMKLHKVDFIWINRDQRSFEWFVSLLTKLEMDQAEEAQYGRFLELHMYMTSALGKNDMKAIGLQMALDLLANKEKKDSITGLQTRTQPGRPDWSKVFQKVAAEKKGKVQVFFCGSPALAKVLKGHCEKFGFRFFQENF
Chain of NADPH oxidase 4 (Homo sapiens) (Q9NPH5 whole entry, looked up): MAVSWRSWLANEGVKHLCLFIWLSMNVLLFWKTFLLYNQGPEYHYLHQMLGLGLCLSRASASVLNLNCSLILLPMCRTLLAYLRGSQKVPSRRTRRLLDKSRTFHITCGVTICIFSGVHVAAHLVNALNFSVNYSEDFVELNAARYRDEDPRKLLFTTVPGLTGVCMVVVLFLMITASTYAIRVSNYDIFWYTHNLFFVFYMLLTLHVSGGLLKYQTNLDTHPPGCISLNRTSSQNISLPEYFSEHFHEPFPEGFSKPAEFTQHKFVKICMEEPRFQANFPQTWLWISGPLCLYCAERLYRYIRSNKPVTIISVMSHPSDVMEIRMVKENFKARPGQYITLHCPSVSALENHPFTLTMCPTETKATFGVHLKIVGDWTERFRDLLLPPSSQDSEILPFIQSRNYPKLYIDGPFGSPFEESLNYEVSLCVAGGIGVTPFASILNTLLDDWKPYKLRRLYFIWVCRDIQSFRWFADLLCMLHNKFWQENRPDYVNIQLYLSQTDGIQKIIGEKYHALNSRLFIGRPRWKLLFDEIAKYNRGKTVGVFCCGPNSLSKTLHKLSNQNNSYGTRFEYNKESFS

In the case of `NCCCCCCNC(=O)[C@@H]1C[C@@H]2C(=O)NCC(=O)N2[C@@H]1c1cccc(OCCO)c1`, the composite z-score in assay [1] is 0.729; in [6], 1.03; in [7], -0.0624; with Torsin-1A (Homo sapiens) [8], 1.56; with Torsin-1A (Homo sapiens) [9] it was 2.08; in [10], 1.31. The composite z-score in [12] amounted to 0.0892. The z-score was -0.271 (inactive) in assay [2]; -0.584 (inactive) in assay [3]; 0.0205 (inactive) in assay [4]; -0.19 (inactive) in assay [5]; 0.884 (inactive) in [11]; 1.68 (inactive) in assay [13]. In addition, the z-score in assay [14] is 0.774 (inactive); in [15] it was -0.523 (inactive); in assay [16] it was 0.0308 (inactive); in assay [17], 1.51; in assay [18], 1.29 (inactive); in [19], 0.934 (inactive). For the same compound, the z-score in assay [20] worked out at 1.65.

Turning to `COC(=O)[C@@]1(Cc2ccccc2)[C@H]2c3cc(C(=O)N(C)C)n(Cc4ccc(Cl)c(C(F)(F)F)c4)c3C[C@H]2CN1C(=O)c1ccccc1`, the composite z-score in assay [1] was 0.498; in assay [6] it was 1.56; in assay [7], 0.63; with Torsin-1A (Homo sapiens) [8], -0.172; with Torsin-1A (Homo sapiens) [9], 0.0947; in [10], 1.31. For the same compound, the composite z-score in assay [12] is 0.936. The z-score in [2] is -3.79 (inactive); in assay [3], 0.821 (inactive); in assay [4] it was 0.583 (inactive); in assay [5], -0.244 (inactive); in [11], -2.34 (inactive); in [13] it was 2.46 (inactive). The z-score in assay [14] is 0.943 (inactive); in [15], 0.453 (inactive); in assay [16], 1.18 (inactive); in assay [17], -0.114; in assay [18], 0.0852 (inactive); in assay [19], -0.895 (inactive). Moreover, the z-score in assay [20] was -1.92.

`CN(C)CCCCCCNC(=O)[C@@H]1C[C@@H]2C(=O)N[C@@H](CCCC[N+](C)(C)C)C(=O)N2[C@@H]1c1cccc(OCCO)c1`: the composite z-score in assay [1] is 0.144; in assay [6], -0.3; in assay [7] it was 0.0569; with Torsin-1A (Homo sapiens) [8], 0.327; in the assay with Torsin-1A (Homo sapiens) [9], -0.284; in assay [10] it was -0.371. In assay [12], this compound registered a composite z-score of 0.0651. In addition, the z-score in assay [2] was -0.966 (inactive); in assay [3], -0.217 (inactive); in [4] it was -0.805 (inactive); in [5], -0.416 (inactive); in [11] it was 1.44 (inactive); in [13] it was 5.12 (inactive). Also, the z-score is -0.16 (inactive) in assay [14]; 1.47 (inactive) in [15]; -1.04 (inactive) in assay [16]; 2.66 in [17]; -0.0444 (inactive) in assay [18]; 0.249 (inactive) in [19]. Further, the z-score in assay [20] came out at 1.55.

For the compound `O=C1N(Cc2ccccc2)c2ccccc2C[C@@]12N=C(c1ccc(OCCCO)cc1)O[C@H]2c1ccccc1`, the composite z-score in assay [1] was 0.378; in [6] it was 0.798; in assay [7], -0.0963; with Torsin-1A (Homo sapiens) [8] it was -0.133; with Torsin-1A (Homo sapiens) [9], 0.318; in assay [10], 1.34. Besides, the composite z-score in assay [12] turned out to be 0.383. The z-score in [2] is -3.89 (inactive); in assay [3] it was -0.34 (inactive); in [4], 1.87 (inactive); in assay [5], -0.483 (inactive); in assay [11], -1.12 (inactive); in assay [13], 10.8 (active). For the same compound, the z-score in assay [14] is 2.67 (inactive); in [15] it was 3.39 (inactive); in assay [16] it was 1.03 (inactive); in assay [17], 0.075; in [18], 1.92 (inactive); in [19] it was 0.112 (inactive). For the same compound, in assay [20], the z-score is -1.67.

As for `COC(=O)[C@@]1(Cc2ccc(F)cc2)[C@H]2c3cc(C(=O)N4CCCC4)n(Cc4ccc(OC(F)(F)F)cc4)c3C[C@H]2CN1C(=O)c1ccccc1`, the composite z-score was -0.0554 in assay [1]; -0.203 in assay [6]; 0.0306 in assay [7]; -0.0112 with Torsin-1A (Homo sapiens) [8]; 0.395 with Torsin-1A (Homo sapiens) [9]; -1.02 in assay [10]. For the same compound, in [12], the composite z-score was -0.0141. For the same compound, the z-score in assay [2] is -0.0066 (inactive); in assay [3] it was -0.679 (inactive); in assay [4], -0.185 (inactive); in [5] it was 0.137 (inactive); in assay [11], -2.47 (inactive); in [13], 0.498 (inactive). Besides, the z-score is 0.851 (inactive) in assay [14]; -0.194 (inactive) in assay [15]; 0.642 (inactive) in assay [16]; 0.0769 in assay [17]; 0.372 (inactive) in assay [18]; 0.32 (inactive) in [19]. In [20], the z-score was -0.51.

Take `COc1ccc(CCNC(=O)[C@@H]2c3ccccc3C(=O)N(Cc3cc(F)cc(C(F)(F)F)c3)[C@H]2c2ccc(CO)cc2)cc1`: the composite z-score in assay [1] was determined as 0.0093; in assay [6], 0.234; in [7] it was 0.396; with Torsin-1A (Homo sapiens) [8], 0.642; with Torsin-1A (Homo sapiens) [9], 0.478; in [10], 0.618. The compound further gave a composite z-score in assay [12] of 0.659. The z-score is -0.489 (inactive) in assay [2]; 0.869 (inactive) in assay [3]; 0.585 (inactive) in assay [4]; -1.11 (inactive) in [5]; 0.799 (inactive) in [11]; 3.5 (inactive) in [13]. Besides, the z-score in assay [14] is 0.69 (inactive); in assay [15] it was 0.563 (inactive); in [16], 0.0614 (inactive); in assay [17], -0.155; in assay [18], -2.4 (inactive); in [19], -0.0983 (inactive). Also, the z-score in assay [20] was -2.21.

`O=C1O[C@H](c2ccccc2)[C@H](c2ccccc2)N2[C@H]1[C@@H](C(=O)Nc1nc3ccccc3s1)[C@]1(C(=O)Nc3ccccc31)[C@H]2c1ccccc1OCCO`: the composite z-score in assay [1] is -0.023; in assay [6], 1.25; in [7] it was 0.161; with Torsin-1A (Homo sapiens) [8], 0.869; with Torsin-1A (Homo sapiens) [9] it was 1.11; in [10], 0.465. The same compound had a composite z-score in [12] of 0.347. Further, the z-score in [2] was -4.68 (inactive); in assay [3], -0.804 (inactive); in [4], 0.272 (inactive); in assay [5], 0.519 (inactive); in [11], 0.185 (inactive); in [13], 7.3 (inactive). Moreover, the z-score in [14] was 5.1 (inactive); in assay [15], -5.41 (inactive); in [16] it was 1.79 (inactive); in [17], 0.354; in assay [18], 1.47 (inactive); in assay [19], 0.862 (inactive). In addition, the z-score in assay [20] was found to be 1.86.

On to `[N-]=[N+]=NCc1ccccc1[C@H]1OC(c2ccc(OCCCO)cc2)=N[C@@]1(Cc1ccccc1N=[N+]=[N-])C(N)=O`, for which the composite z-score in assay [1] worked out at 0.395; in assay [6] it was 1.23; in assay [7], 0.472; with Torsin-1A (Homo sapiens) [8] it was 1.55; with Torsin-1A (Homo sapiens) [9], 0.949; in assay [10], 0.183. The compound also yielded a composite z-score in [12] of 0.439. Besides, the z-score in assay [2] is -1.38 (inactive); in assay [3], -1.13 (inactive); in [4], 0.0451 (inactive); in assay [5], -0.697 (inactive); in assay [11] it was -0.0584 (inactive); in [13], 22.9 (active). In addition, the z-score in assay [14] was 3.47 (inactive); in assay [15], 1.46 (inactive); in assay [16], 0.79 (inactive); in assay [17], 0.362; in [18], -4.46 (inactive); in assay [19], -0.74 (inactive). In addition, the z-score in [20] was -2.11.

For the origin of these results see PubChem BioAssay.
